# Measured values as given in PubChem BioAssay (NCATS).
# Values without a mark were called inactive. Records with an inconclusive call do not appear. Calls of active or inactive are those of the source. Unless noted, the call rests on the fitted dose curve; in most records, active means well fitted curve in the direction sought with a large enough effect; inconclusive means small, poorly fitted or top-dose-only effect, or another doubt; inactive means no such curve, though single readings can be large; an effect the other way counts as inactive or inconclusive.
# Tests used:
# [1] = target: Lysosomal acid glucosylceramidase (Homo sapiens) (UniProt P04062); test: Glucocerebrosidase-p2 (AID 348; in the data active means potency below about 10 µM; further: potency means the concentration at half of the fitted maximal effect); conditions: purified GBA, blue fluorogenic substrate, 40 min
# In short: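 Normal human glucocerebrosidase (0.2 nM) with blue fluorogenic substrate (80 uM final) in citrate/phosphate pH 5.9 with 10mM sodium taurocholate, 0.01% tween-20; 40 min RT, NaOH/glycine stop; fluorescence Ex 365/Em 440; AC50 from a titration from 0.6 nM upwards.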
# [2] = target: Cytochrome P450 1A2 (Homo sapiens) (UniProt P05177); test: p450-cyp1a2 (AID 410; calls by dose curve; further: potency means the concentration at half of the fitted maximal effect;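 on activity change, negative = inhibition: -100% = full effect of reference inhibitor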); conditions: recombinant CYP1A2, luciferin-ME demethylation, luminescence; series mostly up to 57 µM
# In short: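 O-Demethylation of luciferin 6' methyl ether by human CYP1A2 is monitored as luciferase luminescence. Substrate sits at Km (100uM); enzyme is 20nM. Values are scaled to 57 uM furafylline as maximal inhibition.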
# [3] = NFAT Signaling Pathway (AID 444; active means well fitted curve in either direction with a large enough effect, not every such curve was filed as active;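 further: carbachol stimulus at about its EC50 of 1 µM final; on the % scale 0 is the no-effect control and ±100 the full control effect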); conditions: Jurkat NFAT-bla M1, carbachol, beta-lactamase ratio, 5 h; at 7.69 µM (top of the series) unless noted
# In short: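 Jurkat cells carrying an NFAT-driven β-lactamase reporter and co-transfected muscarinic M1 receptor were treated with compound plus carbachol (1 uM final, an EC50 level) for 5 h at 37 °C. CCF4 loading followed for 1 h at RT; 460/530 nm ratio gave %activity.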
# [4] = target: Glucocorticoid receptor (Homo sapiens) (UniProt P04150); test: GR-GFP Redistribution (AID 450;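 active means compounds whose dose series gives a full or clear partial fitted curve of increased nuclear translocation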; further: potency means the concentration at half of the fitted maximal effect); conditions: U2OS GR-GFP nuclear translocation, laser cytometry, 2 h
# [5] = target: Glucocorticoid receptor (Homo sapiens) (UniProt P04150); test: GR-EFC Redistribution (AID 451; calls by dose curve; further: potency means the concentration at half of the fitted maximal effect); conditions: CHO-K1 GR-EFC translocation, beta-gal luminescence, 2 h
# In short: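 CHO-K1 cells stably expressing nuclear-localized β-gal enzyme acceptor and GR fused C-terminally to the enzyme donor fragment; ligand-driven nuclear translocation restores β-gal by complementation. Compounds titrated up to 46 uM final, 2 h at 37 °C; luminescence read.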
# [6] = target: 3',5'-cyclic-AMP phosphodiesterase 4B (Homo sapiens) (UniProt Q07343); test: qHTS Assay for Inhibitors of PDE-IV (AID 607; active means well fitted activation curve with a large enough effect in the main read-out, with a control signal flat, not every such curve was filed as active; further: % of control where 0% means no effect); conditions: HEK293 ACTOne CNG channel cells, membrane potential fluorescence; series mostly up to 22.9 µM
# In short: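 HEK293 ACTOne cells with CNG channel (1000/well), endogenous PDE4; membrane potential dye, compounds up to 22.9 uM final. Fluorescence Ex 535/Em 590; RO 20-1724 (100 uM final) as reference.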
# [7] = target: Cytochrome P450 2C9 (Homo sapiens) (UniProt P11712); test: qHTS Assay for Inhibitors and Substrates of Cytochrome P450 2C9 (AID 883); conditions: recombinant CYP2C9, luciferin-H luminescence, 60 min; series mostly up to 57.1 µM; further: nearly all actives have a fitted effect of over 60% in size; further: potency means the concentration at half of the fitted maximal effect
# In short: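 CYP2C9 deoxyluciferin hydroxylation, 37C, 60 min with NADPH regeneration; 10nM enzyme, 100uM Luciferin-H (KM). Glo detection reagent stopped reaction; luminescence normalized to sulphaphenazole (57uM) full inhibition.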
# [8] = target: Cytochrome P450 3A4 (Homo sapiens) (UniProt P08684); test: qHTS Assay for Inhibitors and Substrates of Cytochrome P450 3A4 (AID 884); conditions: recombinant CYP3A4, Luciferin-PPXE luminescence; series mostly up to 57.1 µM; further: potency means the concentration at half of the fitted maximal effect; nearly all actives have a fitted effect of over 50% in size
# In short: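 Luminescent readout of luciferin produced by CYP3A4 (20 nM) dealkylation of Luciferin-PPXE, 25 uM (its KM). NADPH-driven reaction ran 60 min at RT after 10 min compound preincubation; data scaled to 57 uM ketoconazole as 100% inhibition.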
# [9] = target: Cytochrome P450 3A4 (Homo sapiens) (UniProt P08684); test: qHTS Assay for Activators of Cytochrome P450 3A4 (AID 885); conditions: recombinant CYP3A4, Luciferin-PPXE luminescence, 60 min; series mostly up to 57.1 µM; further: nearly all actives have a fitted effect of over 65% in size
# In short: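 Human CYP3A4 dealkylates Luciferin-PPXE to luciferin, which luciferase detection converts to light. Substrate was at its KM (25uM), buffer 200mM KPO4, reaction 60 min at RT.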
# [10] = target: Cytochrome P450 2C19 (Homo sapiens) (UniProt P33261); test: qHTS Assay for Inhibitors and Substrates of Cytochrome P450 2C19 (AID 899); conditions: recombinant CYP2C19, luciferin-H EGE luminescence; series mostly up to 57.1 µM; further: potency means the concentration at half of the fitted maximal effect; nearly all actives have a fitted effect of over 60% in size
# In short: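 In 50mM KPO4, the reaction held 5nM enzyme and KM-level (10uM) Luciferin-H EGE; it ran 60 min at 37C after NADPH regeneration and a 10 min compound preincubation. Luminescence values were scaled to 57uM ketoconazole as complete inhibition.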
# [11] = target: Dual specificity protein kinase CLK4 (Homo sapiens) (UniProt Q9HAZ1); test: qHTS Assay for Inhibitors of CDC-like Kinase 4 (Kinase-Glo Assay) (AID 1770); conditions: recombinant Clk4, Kinase-Glo ATP depletion luminescence; series mostly up to 66.7 µM; further: nearly all actives have a fitted effect of over 65% in size; further: potency means the concentration at half of the fitted maximal effect
# In short: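 Recombinant human Clk4 (25 nM) phosphorylated RS repeat peptide (100 uM) with 1 uM ATP in Tris pH 7.5/MgCl2/EGTA/DTT/Triton buffer for 4.5 h at room temperature. Residual ATP was quantified by Kinase-Glo luciferase luminescence.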
# [12] = target: Dual specificity protein kinase CLK4 (Homo sapiens) (UniProt Q9HAZ1); test: qHTS Assay for Inhibitors of CDC-like Kinase 4 (ADP-Glo Assay) (AID 1771); conditions: recombinant CLK4, ADP-Glo luminescence; series mostly up to 80 µM; further: nearly all actives have a fitted effect of over 70% in size; further: potency means the concentration at half of the fitted maximal effect
# In short: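 Compounds are pin-transferred onto substrate mix (100 uM RS peptide, 1 uM ATP), then 25 nM Clk4 is added. After 1 hr at room temperature, ADP-Glo reagent runs 45 min, detection reagent 30 min, then luminescence is read.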
# [13] = target: Dual specificity protein kinase CLK4 (Homo sapiens) (UniProt Q9HAZ1); test: qHTS Assay for Inhibitors of CDC-like Kinase 4 (ADP-FP Assay) (AID 1795); conditions: Transcreener ADP fluorescence polarization; series mostly up to 50 µM; further: nearly all actives have a fitted effect of over 60% in size; further: potency means the concentration at half of the fitted maximal effect
# In short: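 Recombinant human Clk4 (6.25 nM) phosphorylated RS repeat peptide (100 uM) with 1 uM ATP in Tris pH 7.5/MgCl2/EGTA/DTT/Triton buffer for one hour. ADP was quantified by Transcreener competitive fluorescence polarization against an ADP calibration curve.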
# [14] = target: Ubiquitin carboxyl-terminal hydrolase 1 (Homo sapiens) (UniProt O94782); test: Inhibitors of USP1/UAF1: Pilot qHTS (AID 504865); conditions: purified USP1/UAF1, Ub-rhodamine cleavage fluorescence; series mostly up to 54.9 µM;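 further: rhodamine fluorescence freed from ubiquitin-rhodamine substrate followed over time; top concentration of the series differs between compounds; on the % scale 0 is the no-effect control and ±100 the full control effect; nearly all actives have a fitted effect of over 35% in size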
# In short: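 USP1/UAF1 complex (1nM) preincubated with compound 15 min at room temperature, then Ub-Rho substrate (150nM final) added. Fluorescence read kinetically at 480/540 nm, 6 reads every 60 seconds. Buffer: 50mM HEPES pH 7.8, 0.5mM EDTA, 0.1 mg/ml BSA, 1mM TCEP, 0.01% Tween-20.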
# [15] = Primary qHTS for small molecule stabilizers of the endoplasmic reticulum resident proteome: Secreted ER Calcium Modulated Protein (SERCaMP) assay (AID 1508630); conditions: SH-SY5Y GLuc-SERCaMP (Gaussia luciferase released on ER calcium loss) secretion, thapsigargin, luminescence; series mostly up to 38.4 µM; further: on the % scale 0 is the no-effect control and ±100 the full control effect
# In short: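 The SH-SY5Y reporter protocol was run at 3 concentrations up to 38.3 uM (primary) or 11 concentrations (follow-up): 16 h compound, 100 nM thapsigargin for 4 h, then extracellular luciferase luminescence.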
# [16] = target: Mitogen-activated protein kinase 10 (Mus musculus) (UniProt Q61831); test: JNK3 AlphaScreen Assay (AID 530; active means well fitted curve in either direction with a large enough effect, not every such curve was filed as active;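 further: kinase came from lysate of stimulated human HepG2 cells; signal reports phosphorylation of biotinylated GST-cJun 1-79 at Ser73 with 10 µM ATP; on the % scale 0 is the no-effect control and ±100 the full control effect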); conditions: JNK3 lysate, c-Jun phosphorylation; series mostly up to 57.1 µM
# In short: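 Phosphorylation of biotinylated GST-cJun(1-79) at Ser73 is measured by AlphaScreen proximity luminescence. Enzyme is JNK3 in HepG2 lysates activated with interleukin-1beta and tumor necrosis factor alpha; ATP is 10 uM final.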
# [17] = target: Cytochrome P450 2D6 (Homo sapiens) (UniProt P10635); test: qHTS Assay for Inhibitors and Substrates of Cytochrome P450 2D6 (AID 891); conditions: recombinant CYP2D6, luciferin-ME EGE luminescence; series mostly up to 57.1 µM;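 further: luciferin methyl ether substrate demethylated by CYP2D6 with NADPH regeneration; on the % scale 0 is the no-effect control and ±100 the full control effect; nearly all actives have a fitted effect of over 60% in size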
# In short: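 Luminescent read-out of luciferin formed by 5 nM human CYP2D6 demethylating 30 uM Luciferin-ME EGE (Km level) over 60 min at room temperature after NADPH regeneration addition. Data normalized to full inhibition by 1.43 uM quinidine.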
# [18] = qHTS Assay for Identification of Small Molecule Agonists for Hypoxia Response Element Signaling Pathway (AID 914; active means well fitted activation curve with a large enough effect in the signal ratio, with a control signal flat, not every such curve was filed as active; the % refers to the signal ratio; further: potency means the concentration at half of the fitted maximal effect; on activation: % of control where 0% means no effect); conditions: ME-180 HRE-bla reporter, beta-lactamase ratio, CoCl2, 17 h; activation: stronger effect = higher value
# In short: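 In Opti-MEM containing 0.5% dialyzed FBS and 10 mM HEPES, ME-180 HRE-bla cells received a compound titration and EC50 CoCl2. They were incubated 17 hours, then CCF4-loaded 2.5 hours at room temperature before ratio reading.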
# [19] = Stat Signaling Pathway (AID 446; active means well fitted curve in either direction with a large enough effect, not every such curve was filed as active;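 further: ME-180 cervical cancer cells given 40 pM IL-6 alongside compound; SIE-controlled beta-lactamase reporter measured as 460/530 nm FRET emission ratio; on the % scale 0 is the no-effect control and ±100 the full control effect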); conditions: ME-180 (cervical carcinoma) SIE beta-lactamase reporter, IL-6 stimulated, 5 h; at 7.69 µM (top of the series) unless noted
# In short: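 Normalization used AC90 stimulation (300 pM IL-6) and AC90 inhibition (125 nM pan-JAK inhibitor at 40 pM IL-6). The underlying signal is SIE-driven beta-lactamase in ME-180 cells after 5 h IL-6 exposure with compound.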
# Sequence of Cytochrome P450 3A4 (Homo sapiens) (P08684 whole entry, looked up): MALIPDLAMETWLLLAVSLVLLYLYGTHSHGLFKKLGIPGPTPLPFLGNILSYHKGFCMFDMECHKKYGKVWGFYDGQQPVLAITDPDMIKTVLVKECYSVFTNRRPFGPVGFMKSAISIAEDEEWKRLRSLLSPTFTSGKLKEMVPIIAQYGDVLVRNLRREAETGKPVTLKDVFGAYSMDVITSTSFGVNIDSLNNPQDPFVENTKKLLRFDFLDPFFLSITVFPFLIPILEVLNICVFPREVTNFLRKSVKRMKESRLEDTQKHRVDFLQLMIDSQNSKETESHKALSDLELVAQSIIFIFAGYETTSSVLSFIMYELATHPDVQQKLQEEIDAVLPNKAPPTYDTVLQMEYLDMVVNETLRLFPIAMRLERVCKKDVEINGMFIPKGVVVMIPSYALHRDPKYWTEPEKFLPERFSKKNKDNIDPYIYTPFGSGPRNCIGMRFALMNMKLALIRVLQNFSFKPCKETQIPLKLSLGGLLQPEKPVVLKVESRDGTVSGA
# Sequence of Cytochrome P450 1A2 (Homo sapiens) (P05177 whole entry, looked up): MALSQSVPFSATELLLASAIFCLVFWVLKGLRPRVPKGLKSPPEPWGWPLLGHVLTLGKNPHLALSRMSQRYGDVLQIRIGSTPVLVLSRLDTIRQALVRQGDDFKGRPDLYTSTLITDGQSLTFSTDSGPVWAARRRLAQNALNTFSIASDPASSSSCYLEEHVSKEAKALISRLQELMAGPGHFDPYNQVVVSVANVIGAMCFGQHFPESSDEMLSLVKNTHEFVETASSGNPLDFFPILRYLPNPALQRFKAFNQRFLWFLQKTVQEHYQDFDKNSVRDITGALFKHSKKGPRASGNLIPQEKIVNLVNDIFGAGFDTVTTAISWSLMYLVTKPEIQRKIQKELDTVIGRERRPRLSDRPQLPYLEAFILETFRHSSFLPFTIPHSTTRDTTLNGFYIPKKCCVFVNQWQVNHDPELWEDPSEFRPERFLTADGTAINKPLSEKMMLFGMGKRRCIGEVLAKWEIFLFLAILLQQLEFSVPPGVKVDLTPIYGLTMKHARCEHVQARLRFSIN
# Sequence of Lysosomal acid glucosylceramidase (Homo sapiens) (P04062 whole entry, looked up): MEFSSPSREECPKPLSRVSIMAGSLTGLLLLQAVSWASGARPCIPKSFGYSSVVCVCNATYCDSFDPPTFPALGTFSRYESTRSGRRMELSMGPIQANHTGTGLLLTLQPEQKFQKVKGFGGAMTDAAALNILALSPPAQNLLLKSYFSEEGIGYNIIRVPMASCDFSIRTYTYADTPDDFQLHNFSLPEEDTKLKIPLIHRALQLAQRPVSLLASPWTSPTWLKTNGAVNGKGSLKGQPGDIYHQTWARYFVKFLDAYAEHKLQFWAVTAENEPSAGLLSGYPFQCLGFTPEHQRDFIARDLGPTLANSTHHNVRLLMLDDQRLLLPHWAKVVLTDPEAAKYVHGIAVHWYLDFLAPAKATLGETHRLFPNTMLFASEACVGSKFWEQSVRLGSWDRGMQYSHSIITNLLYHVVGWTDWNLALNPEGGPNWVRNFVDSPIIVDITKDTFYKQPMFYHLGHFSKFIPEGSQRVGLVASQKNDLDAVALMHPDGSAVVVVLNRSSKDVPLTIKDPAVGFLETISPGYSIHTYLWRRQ
# Sequence of Dual specificity protein kinase CLK4 (Homo sapiens) (Q9HAZ1 whole entry, looked up): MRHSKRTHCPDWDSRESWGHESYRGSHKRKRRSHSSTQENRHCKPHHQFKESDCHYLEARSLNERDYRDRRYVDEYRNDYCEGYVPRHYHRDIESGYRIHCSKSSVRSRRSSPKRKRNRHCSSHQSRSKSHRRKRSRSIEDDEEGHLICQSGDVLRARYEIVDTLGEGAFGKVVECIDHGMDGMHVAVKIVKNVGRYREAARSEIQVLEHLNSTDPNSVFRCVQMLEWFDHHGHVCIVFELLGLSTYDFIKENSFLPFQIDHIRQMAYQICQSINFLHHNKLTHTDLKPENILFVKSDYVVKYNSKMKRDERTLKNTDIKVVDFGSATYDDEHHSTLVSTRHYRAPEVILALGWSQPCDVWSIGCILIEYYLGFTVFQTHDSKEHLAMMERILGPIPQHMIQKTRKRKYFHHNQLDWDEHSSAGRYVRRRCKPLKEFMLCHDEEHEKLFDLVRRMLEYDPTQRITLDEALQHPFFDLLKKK
# Sequence of 3',5'-cyclic-AMP phosphodiesterase 4B (Homo sapiens) (Q07343 whole entry, looked up): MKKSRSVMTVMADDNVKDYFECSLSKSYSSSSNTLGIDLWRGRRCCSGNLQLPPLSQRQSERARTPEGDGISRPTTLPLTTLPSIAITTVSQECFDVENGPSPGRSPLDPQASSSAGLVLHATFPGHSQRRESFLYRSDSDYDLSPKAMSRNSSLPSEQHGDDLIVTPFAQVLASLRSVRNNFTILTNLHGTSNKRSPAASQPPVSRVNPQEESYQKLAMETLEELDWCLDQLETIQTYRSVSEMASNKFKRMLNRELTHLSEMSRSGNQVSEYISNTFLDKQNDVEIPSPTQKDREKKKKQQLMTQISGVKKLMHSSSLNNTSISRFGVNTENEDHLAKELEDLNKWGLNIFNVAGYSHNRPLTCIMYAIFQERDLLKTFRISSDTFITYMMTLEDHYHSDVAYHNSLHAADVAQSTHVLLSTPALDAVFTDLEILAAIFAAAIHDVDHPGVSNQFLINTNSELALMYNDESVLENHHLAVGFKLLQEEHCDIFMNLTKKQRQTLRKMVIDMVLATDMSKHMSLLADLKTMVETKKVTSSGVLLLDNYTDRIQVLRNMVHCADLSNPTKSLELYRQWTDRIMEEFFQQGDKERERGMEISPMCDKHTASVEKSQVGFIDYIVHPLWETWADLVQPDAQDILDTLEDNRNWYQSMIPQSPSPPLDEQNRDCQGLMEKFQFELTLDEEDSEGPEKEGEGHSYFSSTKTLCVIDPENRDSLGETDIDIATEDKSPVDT
# Sequence of Ubiquitin carboxyl-terminal hydrolase 1 (Homo sapiens) (O94782 whole entry, looked up): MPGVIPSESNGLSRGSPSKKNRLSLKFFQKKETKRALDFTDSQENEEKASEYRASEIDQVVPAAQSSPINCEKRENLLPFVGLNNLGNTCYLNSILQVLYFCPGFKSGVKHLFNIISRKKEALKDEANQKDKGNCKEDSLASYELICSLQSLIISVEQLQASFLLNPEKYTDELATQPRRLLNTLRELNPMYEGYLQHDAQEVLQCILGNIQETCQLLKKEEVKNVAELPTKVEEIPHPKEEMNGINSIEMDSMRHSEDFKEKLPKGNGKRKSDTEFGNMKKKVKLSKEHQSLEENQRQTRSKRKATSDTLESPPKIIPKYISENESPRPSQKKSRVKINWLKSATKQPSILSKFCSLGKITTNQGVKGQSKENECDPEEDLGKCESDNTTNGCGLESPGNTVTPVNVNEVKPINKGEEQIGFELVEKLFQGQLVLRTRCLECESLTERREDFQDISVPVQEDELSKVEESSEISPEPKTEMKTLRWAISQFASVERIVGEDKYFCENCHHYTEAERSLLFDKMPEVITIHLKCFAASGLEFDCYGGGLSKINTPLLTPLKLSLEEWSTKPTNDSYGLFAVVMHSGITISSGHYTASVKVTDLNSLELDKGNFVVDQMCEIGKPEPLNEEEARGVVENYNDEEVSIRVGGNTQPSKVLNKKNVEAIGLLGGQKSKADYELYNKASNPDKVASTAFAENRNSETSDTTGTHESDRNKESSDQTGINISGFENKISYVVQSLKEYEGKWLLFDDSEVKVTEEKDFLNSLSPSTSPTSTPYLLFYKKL
# Sequence of Glucocorticoid receptor (Homo sapiens) (P04150 whole entry, looked up, the tested form may be a part): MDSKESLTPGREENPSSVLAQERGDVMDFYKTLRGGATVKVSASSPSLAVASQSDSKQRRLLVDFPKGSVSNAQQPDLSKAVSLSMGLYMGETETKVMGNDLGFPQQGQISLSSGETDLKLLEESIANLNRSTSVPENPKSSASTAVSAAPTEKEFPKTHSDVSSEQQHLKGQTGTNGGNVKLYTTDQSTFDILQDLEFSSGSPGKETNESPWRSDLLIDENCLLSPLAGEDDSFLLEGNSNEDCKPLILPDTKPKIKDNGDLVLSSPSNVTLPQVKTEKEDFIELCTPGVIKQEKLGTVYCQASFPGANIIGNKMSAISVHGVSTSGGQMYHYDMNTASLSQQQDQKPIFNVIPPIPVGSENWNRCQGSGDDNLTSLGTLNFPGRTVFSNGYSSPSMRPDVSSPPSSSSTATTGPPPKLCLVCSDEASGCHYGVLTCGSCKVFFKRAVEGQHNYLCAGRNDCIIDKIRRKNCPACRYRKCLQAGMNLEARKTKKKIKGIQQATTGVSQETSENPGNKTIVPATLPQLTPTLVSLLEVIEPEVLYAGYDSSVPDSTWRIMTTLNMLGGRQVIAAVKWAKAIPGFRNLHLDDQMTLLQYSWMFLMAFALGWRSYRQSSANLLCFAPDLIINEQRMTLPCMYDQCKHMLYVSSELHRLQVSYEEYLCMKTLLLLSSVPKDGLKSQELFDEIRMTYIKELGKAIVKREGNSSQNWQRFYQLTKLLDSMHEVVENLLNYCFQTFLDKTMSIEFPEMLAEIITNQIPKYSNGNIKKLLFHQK
# Sequence of Cytochrome P450 2C9 (Homo sapiens) (P11712 whole entry, looked up): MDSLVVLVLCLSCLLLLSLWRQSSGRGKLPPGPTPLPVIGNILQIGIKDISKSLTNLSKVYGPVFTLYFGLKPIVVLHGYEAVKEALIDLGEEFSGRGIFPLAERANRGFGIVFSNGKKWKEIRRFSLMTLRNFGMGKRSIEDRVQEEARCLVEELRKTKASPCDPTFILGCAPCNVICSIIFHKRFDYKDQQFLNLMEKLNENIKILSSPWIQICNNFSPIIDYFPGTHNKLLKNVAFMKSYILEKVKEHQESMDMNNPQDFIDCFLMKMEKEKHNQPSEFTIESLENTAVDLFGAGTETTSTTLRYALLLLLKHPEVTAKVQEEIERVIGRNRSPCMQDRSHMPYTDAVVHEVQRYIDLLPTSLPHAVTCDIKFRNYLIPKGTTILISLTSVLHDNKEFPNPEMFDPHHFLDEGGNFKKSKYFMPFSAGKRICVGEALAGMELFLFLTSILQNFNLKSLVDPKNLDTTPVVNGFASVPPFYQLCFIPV
SMILES,Potency [1],Potency [2],"activity change, negative = inhibition [3]",Potency [4],Potency [5],Potency [6],Potency [7],Potency [8],Potency [9],Potency [10],Potency [11],Potency [12],Potency [13],Potency [14],outcome [15],Potency [16],Potency [17],Potency [18],"activity, negative = inhibition [19]",activation [18]
COc1ccccc1CCn1c(=O)c(-c2cn(C)c3ccccc23)nc2cncnc21,> 11.4 µM,1.26 µM (active),19%,> 9.22 µM,> 46 µM,inactive,0.316 µM (active),2.51 µM (active),inactive,0.316 µM (active),inactive,inactive,inactive,inactive,inactive,–,–,–,–,–
O=c1c(-c2ccc(Cl)cc2)nc2cnc(N3CCOCC3)nc2n1Cc1ccc(F)cc1,> 11.4 µM,inactive,–,> 9.22 µM,> 46 µM,–,inactive,–,–,–,inactive,inactive,inactive,inactive,inactive,inactive,inactive,3.16 µM (active),–,–
O=c1c(-c2ccccc2)nc2cnc(N3CCOCC3)nc2n1Cc1ccc(F)cc1,> 11.4 µM,20 µM (active),–,> 9.22 µM,> 46 µM,–,–,–,–,–,inactive,inactive,inactive,inactive,inactive,inactive,–,–,–,–
Fc1ccc(Nc2ncnc3ccc(-c4ccoc4)cc23)cc1,> 11.4 µM,1 µM (active),10.4%,> 46 µM,> 46 µM,–,–,–,inactive,–,0.631 µM (active),0.708 µM (active),0.355 µM (active),inactive,inactive,inactive,–,–,-22.9%,–
CN(C)c1ncc2nc(-c3ccc(Cl)cc3)c(=O)n(Cc3cccs3)c2n1,> 11.4 µM,1.58 µM (active),–,> 9.22 µM,> 46 µM,inactive,–,–,–,–,inactive,inactive,inactive,inactive,inactive,inactive,–,0.398 µM (active),153% [activator] (active),–
COCCNc1ncnc2ccc(-c3c(C)noc3C)cc12,> 11.4 µM,3.98 µM (active),–,> 46 µM,> 46 µM,inactive,–,–,inactive,–,3.98 µM (active),0.708 µM (active),1.41 µM (active),inactive,inactive,inactive,–,1.58 µM (active),–,–
COc1ccccc1CNc1cc(-c2ccc(C(=O)N(C)C)cc2)ncn1,> 11.4 µM,7.94 µM (active),8.83%,> 46 µM,> 46 µM,–,–,–,inactive,–,7.08 µM (active),7.08 µM (active),11.2 µM (active),inactive,inactive,inactive,–,–,–,6.06%
